Experimental data published in ChEMBL document CHEMBL3988442, “University of Dundee, Small-Polar-MMV Screening Library” (2021).
Among all 48,000 compounds or so, about 13,000 (27%) showed an effect of 50% or more. The list shows a part of the results.

tested on: Wolbachia pipientis; assay: Anti-Wolbachia Cell-Based Screen; assay type: functional; parameters: scale not given: in the data most compounds retested in dose-response had high values; settings: 5 µM

Row | Structure (SMILES) | Percent Effect [%]
1 | CC(C)(C)C(=O)N1CCCc2c(cnn2-c2ccccc2)C1 | 70.74
2 | Cc1nc(N2CCCC2)nc2c1CCN(C(=O)N1CCCC1)CC2 | 98.24
3 | Cc1nccn1C1CCCN(C(=O)c2cccc3c2OCO3)C1 (stereo not given) | 116.3
4 | O=C(O)c1cc(-c2cccs2)nc2c(Br)cnn12 | 100.3
5 | COc1ccc(-c2n[nH]cc2CN(C)CCCN2CCOCC2)c(F)c1 | 4.429
6 | CCN(CC)[C@@H]1CN(C(=O)c2ccc(C#N)cc2)[C@@H]2CCCO[C@H]12.O=C(O)C(F)(F)F | -2.681
7 | COc1cc(C(C#N)NC(=O)CC2=CCCCC2)cc(OC)c1OC (stereo not given) | -9.8
8 | CCn1c(C2CCCNC2)nn(CCn2cncn2)c1=O (stereo not given) | 98.85
9 | O=C1NCCCC[C@@H]1NC(=O)C1(N2CCCCC2)Cc2ccccc2C1 | 94.83
10 | c1ccc2c(c1)CN(c1ncnc3c1CCNC3)CCO2 | -28.26
11 | c1csc(SCC2CN=C(N3CCOCC3)S2)c1 (stereo not given) | -10.18
12 | N#Cc1cn(CC(=O)NC2CC2)c2ccc(Br)cc2c1=O | -2.411
13 | Cc1oc(C)c(C(=O)NCc2cccnc2N(C)C)c1C | -9.408
14 | C[C@@H]1CN(C2(C(=O)N3CC[C@H](O)C3)Cc3ccccc3C2)C[C@H](C)O1 | 3.055
15 | CC1CN(S(=O)(=O)c2ccc(F)cc2)c2cccnc2O1 (stereo not given) | -6.329
16 | COc1ncc(-c2ccc(C(N)=O)cc2)c(OC)n1 | 99.76
17 | COc1cccc(S(=O)(=O)NC(=O)COC2CCCCC2)c1 | 79.48
18 | CN(CC(N)=O)C(=O)c1cn(-c2ccc(Br)cc2)cn1 | 8.695
19 | O=C(Nc1ccccc1F)N(CCO)Cc1ccsc1 | -6.968
20 | Cc1n[nH]c(C)c1CCC(=O)NC1CCCN(c2ccccc2F)C1 (stereo not given) | -4.293
21 | CN1CCN(C2CCN(Cc3ccc(Cl)cc3)CC2)C1=O | -21.74
22 | CN(CCO)CC1COCCN1C(=O)C1(c2cccs2)CCCC1.O=CO (stereo not given) | 2.363
23 | CCS(=O)(=O)N1CCC2(CC1)c1ncc(-c3cccnc3)n1CCN2C | 107
24 | CCc1oc(C(=O)NCCSc2ncn[nH]2)cc1CN1CCCC1 | 77
25 | O=C(CCN1CCCC1c1ccccn1)N1CCc2ccccc2C1 (stereo not given) | 1
26 | Cc1noc(C[C@@H]2COC[C@H]3CN(S(C)(=O)=O)C[C@@H]23)n1 | -1.05
27 | CN1CCC2(CC1)CN(Cc1ccc(C3CCCCO3)o1)CCCN2C (stereo not given) | 6.017
28 | CCNC(=O)[C@@H]1CCCN1C1(C(=O)NC)CCCCC1.Cl | 1.197
29 | CCC(C)NC(=O)c1cncc(Br)c1 (stereo not given) | 12.99
30 | O=C(NCCCn1cncn1)N1CCCC(N2CCCC2)C1 (stereo not given) | -12.43
